# The full ranking holds about 68,000 sequences; the median of “fluorescence intensity (a.u.)” is about 9,100, and the highest 2% start at about 16,000. This excerpt belongs to a sample that is enriched for the highest values.
# Target: OsWRKY34 (Oryza sativa, UniProt Q0JBA9 1-250)
# Test: protein-binding microarray (RPBM); PBS, 2% BSA, 51.3 ng/ul salmon testes DNA, 50 uM zinc acetate, 200 nM TF, 25 C, 1 h; high values mean tight binding
# Details: protein: recombinant; tags: N-terminal polyhistidine and DsRed monomer fusion (pET32a); label: CyDye5-dUTP incorporated in the synthesized complementary strand; 3' TTTTT single-stranded linker to array surface; dsDNA, one strand shown
# Outline: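 A custom Agilent array was converted to double-stranded form by primer extension with Cy5-dUTP and blocked with 2% BSA. Protein at 200 nM in PBS with 2% BSA, salmon testes DNA and 50 µM zinc acetate was applied for 1 h at 25 °C, followed by washing. The proteins were polyhistidine–DsRed N-terminal fusions of transcription factors, expressed in E. coli BL21-CodonPlus and Ni–NTA-purified. The binding signal is per-feature fluorescence intensity (arbitrary units) from an Axon 4000B scanner.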
# Sequence of OsWRKY34 (Q0JBA9 entry or part of it): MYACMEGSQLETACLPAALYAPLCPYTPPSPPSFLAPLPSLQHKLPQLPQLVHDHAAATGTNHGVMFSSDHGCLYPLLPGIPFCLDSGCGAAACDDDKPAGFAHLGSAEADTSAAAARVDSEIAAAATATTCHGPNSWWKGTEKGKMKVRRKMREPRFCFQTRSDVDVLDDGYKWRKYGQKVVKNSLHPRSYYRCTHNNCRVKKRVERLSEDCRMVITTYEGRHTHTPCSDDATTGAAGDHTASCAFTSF
row,Sequence,binding signal
1,CCATCACTAGAGCCTTTTGCCTTTGCTTGCACAATTACATCGGAGTCACCTAGTGCAG,8850 fluorescence intensity (a.u.)
2,TCCATGCAGTCTTCTTCTTCTGCAGCCTATGCTGTTAGTCCGGAGTCACCTAGTGCAG,11700 fluorescence intensity (a.u.)
3,GGTGCGGGGTGGCGGTGCTCGGCCACAGCGGCGCGCGGGGCGGAGTCACCTAGTGCAG,8130 fluorescence intensity (a.u.)
4,GGAGGCATGATGGCGGCATGGTGGAGGGTGGGGTGACGTGCGGAGTCACCTAGTGCAG,12000 fluorescence intensity (a.u.)
5,TCTACCCGCCTTCCTTTTAGTCCCCGCGTCTCCACAAAATCGGAGTCACCTAGTGCAG,10100 fluorescence intensity (a.u.)
6,ACACCGTTGACTTTTTAGCACATGTTGGACTGTTCGTCTTCGGAGTCACCTAGTGCAG,39800 fluorescence intensity (a.u.)
7,AAAAATATATCCAAGCAAATTCACACAGTCAAGTTCACTCCGGAGTCACCTAGTGCAG,14800 fluorescence intensity (a.u.)
8,CCATGCTCGCGGCGTTTACTTTCCTCACTATTTTTTAGATCGGAGTCACCTAGTGCAG,9410 fluorescence intensity (a.u.)
9,TTTTATAATATGTTATTGTAGCAGTTTTTGTGAGCTATTACGGAGTCACCTAGTGCAG,8100 fluorescence intensity (a.u.)
10,ATCACCGTCCCCGCTGCCGCCACCCGCCACTGCCGCAGCGCGGAGTCACCTAGTGCAG,10800 fluorescence intensity (a.u.)
11,TACGAGCTTCTCCTCCTCCGCTGGTCATCATCCTACCTGTCGGAGTCACCTAGTGCAG,8440 fluorescence intensity (a.u.)
12,CCATTGTTTTCTTCTTGTCCTTTTAGAGATGTTGGGTACACGGAGTCACCTAGTGCAG,8240 fluorescence intensity (a.u.)
13,CTGTGGTGGTGTGCATACGGGTTGGGGTGGAGGGCTGCTCCGGAGTCACCTAGTGCAG,17900 fluorescence intensity (a.u.)
14,TGTTTGACTTTTTTCTTGGTTAAAATTCTTTAAATTTGATCGGAGTCACCTAGTGCAG,18900 fluorescence intensity (a.u.)
15,AAGTTTTCGCGTCCAACTTTCATCGTTCGTCTTATTTGAACGGAGTCACCTAGTGCAG,10600 fluorescence intensity (a.u.)
16,TCCACGTTGACCACATCGCGTCACACCGTCCACGACTTTTCGGAGTCACCTAGTGCAG,12700 fluorescence intensity (a.u.)
17,ACTTTTAAACCCATGTTTTACCATTCATCTTAATAAAAAACGGAGTCACCTAGTGCAG,8840 fluorescence intensity (a.u.)
18,CCGCCGTTGACTTTTTGTCTAACGTTTGACCATTCGTCTTCGGAGTCACCTAGTGCAG,36200 fluorescence intensity (a.u.)
19,ACTACTTCCTCTGTTTCTAAATATTTGACGACGTTGATTTCGGAGTCACCTAGTGCAG,8050 fluorescence intensity (a.u.)
20,AATGTGGTGGTGGTGGTGGTGAACGGAGGAGGGAGGGAGCCGGAGTCACCTAGTGCAG,13000 fluorescence intensity (a.u.)
21,CTCGCCATCTCTGCCGCCGGTCCGCCGCCTCGCTCGCTCGCGGAGTCACCTAGTGCAG,9470 fluorescence intensity (a.u.)
22,AAACGGTGCGTTTTTTGCAAAAAAATTCTATAGGAAAGTTCGGAGTCACCTAGTGCAG,63900 fluorescence intensity (a.u.)
23,AAGGGCAGAGGAGAGGAGTTGCAGTGTGGTGTGTGGCATGCGGAGTCACCTAGTGCAG,8870 fluorescence intensity (a.u.)
24,GCAACCTCAGGATGCTCCACGAGCTTTCTCTTAGCTACAACGGAGTCACCTAGTGCAG,17000 fluorescence intensity (a.u.)

row,Sequence,binding signal
1,CCGGTGATGTTTTTATTTTTCTTCCGGTTCTTTTTCTCAACGGAGTCACCTAGTGCAG,12300 fluorescence intensity (a.u.)
2,CGGTTCTTGTCGTAGAAAGCTCCGTGTTATCGTTTATATTCGGAGTCACCTAGTGCAG,8090 fluorescence intensity (a.u.)
3,ATACATATTTTTTTCTCTATTTCTGCCCAACATGTTTTTCCGGAGTCACCTAGTGCAG,8950 fluorescence intensity (a.u.)
4,CCGCCATGTGGGCCCCACCTCGCCGCCTCCGCTCCACTCTCGGAGTCACCTAGTGCAG,13600 fluorescence intensity (a.u.)
5,AAGCCAACCCAACCCGCACCTTCTCGCTGCTTCTACTACTCGGAGTCACCTAGTGCAG,13100 fluorescence intensity (a.u.)
6,CGACGTACCGTAGCCGATTTCTGTTGCTATTATCATGTTCCGGAGTCACCTAGTGCAG,9450 fluorescence intensity (a.u.)
7,ATCATTTCGCACATTAACTCTCTCTCTCTCTCTCCATTTTCGGAGTCACCTAGTGCAG,15200 fluorescence intensity (a.u.)
8,ACTGTAGCCCATTTTTGATATGGCCAAGGCCCACATAGCACGGAGTCACCTAGTGCAG,8260 fluorescence intensity (a.u.)
9,TCAATCAACGGCTACTTGTATGTAATCTCCACGCATTCCACGGAGTCACCTAGTGCAG,8630 fluorescence intensity (a.u.)
10,AGTGGTGCATTCTGTTTTTTTATATATTATTATTTGTTTACGGAGTCACCTAGTGCAG,9050 fluorescence intensity (a.u.)
11,TCATTTGATTTATTGTTAAATATATTTTTATGTATACATACGGAGTCACCTAGTGCAG,8550 fluorescence intensity (a.u.)
12,CGTGTCGGTGTCTCATCTCTCTCTCTCTTCCCATCCGCCGCGGAGTCACCTAGTGCAG,8790 fluorescence intensity (a.u.)
13,GGAGATCCTGAGGCAGCGGGGAGAGGGGAGGTGGGCGATGCGGAGTCACCTAGTGCAG,10500 fluorescence intensity (a.u.)
14,CTGTATCCATCCCTAAATATTTGACGCCGTTGACTTTTCTCGGAGTCACCTAGTGCAG,25600 fluorescence intensity (a.u.)
15,CACTCTGCAGCTCTGCTCGTTTTGCACACGGGTGACTCGTCGGAGTCACCTAGTGCAG,9700 fluorescence intensity (a.u.)
16,TTGCTCGTATTTTCTCCCCAAAGTCATCAACTTTGATGCTCGGAGTCACCTAGTGCAG,19000 fluorescence intensity (a.u.)
17,GGTTCGTTCGTTCCTCCCGCGGCGACGGGGTGGGGCACACCGGAGTCACCTAGTGCAG,8930 fluorescence intensity (a.u.)
18,TCTTCCTCATGCGATTTGGTTGGTTGGTTTGACGCTACACCGGAGTCACCTAGTGCAG,13600 fluorescence intensity (a.u.)
19,ATTATGCATTTATTTTATTTGAAACTTTAATGCTTTTTTTCGGAGTCACCTAGTGCAG,8110 fluorescence intensity (a.u.)
20,TTTTGTGTATGTTTCGGTGGGAATTTGAGGGTTGTGTTTTCGGAGTCACCTAGTGCAG,14200 fluorescence intensity (a.u.)
21,GGATTGGGGAGTGATTCGGTTTGTTCTTGATTTTGATTTTCGGAGTCACCTAGTGCAG,15700 fluorescence intensity (a.u.)
22,CGGCGCGTACGCAGTCCACTACCACCACTTCCGCCGGCGCCGGAGTCACCTAGTGCAG,8450 fluorescence intensity (a.u.)
23,TTTTTGACTTTGACTTTTAATAGTAAAAAAATCAATTATGCGGAGTCACCTAGTGCAG,9900 fluorescence intensity (a.u.)
